{"source": "paper PMC4336329", "about": "(PLoS ONE, 2015)", "note": "In all, about 310,000 compounds went through this assay and about 14,000 (4.5%) showed an effect of 50% or more. The effect is printed as a negative number. The sample as a whole holds a higher share of strong results than the screen did.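 Also: peak tail current of the secondary pulse compared with the same well before compound.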"}
{"target": "human ether-à-go-go-related gene (hERG) potassium channel (human, UniProt Q12809)", "sequence (Q12809 whole entry, looked up)": "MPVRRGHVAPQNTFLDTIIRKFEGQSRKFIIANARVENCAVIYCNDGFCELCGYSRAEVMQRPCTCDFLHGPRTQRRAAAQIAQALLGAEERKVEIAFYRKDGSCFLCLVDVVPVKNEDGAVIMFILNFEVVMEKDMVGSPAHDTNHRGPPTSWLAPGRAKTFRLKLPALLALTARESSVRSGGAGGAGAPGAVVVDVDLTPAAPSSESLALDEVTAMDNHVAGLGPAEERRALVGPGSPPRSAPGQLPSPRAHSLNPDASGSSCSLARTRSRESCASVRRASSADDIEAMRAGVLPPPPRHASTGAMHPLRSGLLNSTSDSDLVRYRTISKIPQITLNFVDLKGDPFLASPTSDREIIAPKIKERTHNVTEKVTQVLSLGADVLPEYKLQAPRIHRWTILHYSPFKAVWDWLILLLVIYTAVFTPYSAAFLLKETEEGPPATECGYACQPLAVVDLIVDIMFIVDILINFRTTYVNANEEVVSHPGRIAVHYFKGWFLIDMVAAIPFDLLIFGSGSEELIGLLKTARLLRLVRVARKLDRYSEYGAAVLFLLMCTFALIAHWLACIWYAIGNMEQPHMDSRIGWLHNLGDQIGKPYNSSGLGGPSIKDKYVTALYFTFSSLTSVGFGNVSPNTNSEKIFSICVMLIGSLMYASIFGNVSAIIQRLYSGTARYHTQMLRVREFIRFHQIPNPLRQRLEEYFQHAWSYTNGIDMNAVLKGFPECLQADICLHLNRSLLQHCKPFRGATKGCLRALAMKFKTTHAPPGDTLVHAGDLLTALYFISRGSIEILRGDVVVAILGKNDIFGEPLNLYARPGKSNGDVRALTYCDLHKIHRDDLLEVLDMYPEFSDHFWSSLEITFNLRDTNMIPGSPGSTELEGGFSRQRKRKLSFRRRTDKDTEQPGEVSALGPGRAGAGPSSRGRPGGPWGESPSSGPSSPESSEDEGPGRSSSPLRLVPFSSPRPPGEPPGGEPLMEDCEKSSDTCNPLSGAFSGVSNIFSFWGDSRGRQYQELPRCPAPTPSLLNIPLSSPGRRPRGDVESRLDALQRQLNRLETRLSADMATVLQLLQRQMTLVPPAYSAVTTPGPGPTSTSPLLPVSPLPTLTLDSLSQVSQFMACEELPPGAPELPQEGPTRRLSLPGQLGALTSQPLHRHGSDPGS", "assay": "primary screen, population patch clamp on CHO cells stably expressing hERG; higher = less effect of the substance", "units": {"hERG current change (%, negative = inhibition) at 10uM": "%"}}
{"compound": "CC(C(=O)Nc1cccc([N+](=O)[O-])c1)n1nnc2ccccc21", "note": "(centres unmarked)", "hERG current change (%, negative = inhibition) at 10uM": -33.5}
{"compound": "COc1ccccc1C(c1nnnn1C(C)(C)C)N1CCN(C(=O)c2ccco2)CC1", "note": "(centres unmarked)", "hERG current change (%, negative = inhibition) at 10uM": -53.9}
{"compound": "CCCCCC(=O)N1CCN(CCN=CC2=C(O)CC(c3cccs3)CC2=O)CC1", "note": "(centres unmarked)", "hERG current change (%, negative = inhibition) at 10uM": -106}
{"compound": "CCCOc1ccc(CCc2n[nH]c(=S)n2Cc2ccccc2)cc1", "hERG current change (%, negative = inhibition) at 10uM": -7.26}
{"compound": "CC(=O)Nc1ccc(CN2CCN(CC(C)C)C(CCO)C2)cc1", "note": "(centres unmarked)", "hERG current change (%, negative = inhibition) at 10uM": 2.2}
{"compound": "CCOC(=O)C1(CCOc2ccccc2)CCN(Cc2cnc(C)s2)CC1", "hERG current change (%, negative = inhibition) at 10uM": -62.4}
{"compound": "CCc1cccc(C)c1N(C(=O)Cn1c(=O)[nH]c2ccccc21)C(C)COC", "note": "(centres unmarked)", "hERG current change (%, negative = inhibition) at 10uM": -4.31}
{"compound": "O=C(/C(=C(/[O-])c1ccccc1)[n+]1ccccc1)c1ccc([N+](=O)[O-])cc1", "hERG current change (%, negative = inhibition) at 10uM": 6.47}
{"compound": "CCCCN(C)C1CCN(C(=S)Nc2cccc(SC)c2)CC1", "hERG current change (%, negative = inhibition) at 10uM": -59.8}
{"compound": "Cc1cc(=O)oc2cc(OCCSCCN3CCCCC3)ccc12", "hERG current change (%, negative = inhibition) at 10uM": -16.5}
{"compound": "Clc1ccc(CSc2nnc3c(n2)[nH]c2ccccc23)cc1", "hERG current change (%, negative = inhibition) at 10uM": -1.62}
{"compound": "O=S(=O)(c1ccccc1)N1CCN(Cc2ccccc2)CC1", "hERG current change (%, negative = inhibition) at 10uM": 19.3}
{"compound": "O=c1c2ccccc2c2ccccc2c(=O)n1CC1CCCO1", "note": "(centres unmarked)", "hERG current change (%, negative = inhibition) at 10uM": -14.4}
{"compound": "Cc1cc(N2CCN(c3ccc([N+](=O)[O-])c4cccnc34)CC2)c2ccccc2n1", "hERG current change (%, negative = inhibition) at 10uM": -64.3}
{"compound": "Br.COc1cccc(C(=O)Cn2c(=N)n(C)c3ccccc32)c1", "hERG current change (%, negative = inhibition) at 10uM": -27.2}
{"compound": "CCN(CC)C(=O)Cn1cc(S(=O)(=O)CC(=O)NCc2ccccc2)c2ccccc21", "hERG current change (%, negative = inhibition) at 10uM": -11.6}
{"compound": "Cc1ccc(-c2cccc(CN3CCN(C4CCN(C(C)C)CC4)C(CCO)C3)c2)o1", "note": "(centres unmarked)", "hERG current change (%, negative = inhibition) at 10uM": -59.4}
{"compound": "O=C(CN1CCN(C(=O)c2ccccc2)CC1)Nc1ccc(Br)cn1", "hERG current change (%, negative = inhibition) at 10uM": -74.4}
{"compound": "Cc1nnc(SCC(=O)NCc2ccccc2)[nH]c1=O", "hERG current change (%, negative = inhibition) at 10uM": -7.09}
{"compound": "Br.CCCCCCn1ccc(=N)cc1", "hERG current change (%, negative = inhibition) at 10uM": 1.66}
{"compound": "Oc1c(Br)cc(/C=N/Nc2nncc3ccccc23)cc1Br", "hERG current change (%, negative = inhibition) at 10uM": 27.8}
{"compound": "Cc1ccsc1C(=O)C1CCCN(Cc2cnn(C)c2)C1", "note": "(centres unmarked)", "hERG current change (%, negative = inhibition) at 10uM": 12}
{"compound": "COC(=O)c1nn(-c2ccccc2)c(Cl)c1/C=N/OCc1ccc(Cl)cc1Cl", "hERG current change (%, negative = inhibition) at 10uM": 20.6}
{"compound": "CCCCNC(=O)c1nn(-c2ccccc2OC)c(=O)c2ccccc12", "hERG current change (%, negative = inhibition) at 10uM": -4.46}
{"compound": "COc1cc(C2NC(=S)NC(c3ccccc3)=C2C(C)=O)ccc1O", "note": "(centres unmarked)", "hERG current change (%, negative = inhibition) at 10uM": 15.4}
{"compound": "Cc1ccc(S(=O)(=O)NCC(C)n2nc(C)nc2C)cc1", "note": "(centres unmarked)", "hERG current change (%, negative = inhibition) at 10uM": -0.542}
{"compound": "O=C(c1ccco1)N1CCN(C2CC(=O)N(c3ccc4c(c3)OCO4)C2=O)CC1", "note": "(centres unmarked)", "hERG current change (%, negative = inhibition) at 10uM": -16.8}
{"compound": "COC(=O)c1c(C)[nH]c(C=O)c1-c1ccccc1", "hERG current change (%, negative = inhibition) at 10uM": 10.3}
{"compound": "COc1ccc(Nc2nc(NC(C)(C)C)nc(N3CCOCC3)n2)c(OC)c1", "hERG current change (%, negative = inhibition) at 10uM": -25.3}
{"compound": "CC(C)(C)n1nnnc1SCC(=O)Nc1nn(-c2ccccc2)nc1C(N)=O", "hERG current change (%, negative = inhibition) at 10uM": 9.33}
{"compound": "CS(=O)(=O)Nc1ccc(C2=NN(C(=O)c3ccco3)C(c3ccco3)C2)cc1", "note": "(centres unmarked)", "hERG current change (%, negative = inhibition) at 10uM": -72.3}
{"compound": "CCc1cccc(OC2OC(CO)C(O)C(O)C2NC(C)=O)c1", "note": "(centres unmarked)", "hERG current change (%, negative = inhibition) at 10uM": 0.684}
{"compound": "CCN1CCc2c(sc(NC(=O)Cc3ccccc3)c2C(N)=O)C1.Cl", "hERG current change (%, negative = inhibition) at 10uM": -20.3}
{"compound": "O=C(CSc1nnnn1-c1ccccc1)N1CCN(C(=O)c2ccco2)CC1", "hERG current change (%, negative = inhibition) at 10uM": -49.4}
{"compound": "O=C(CSc1ccc2nnc(-c3cccnc3)n2n1)NCc1ccc2c(c1)OCO2", "hERG current change (%, negative = inhibition) at 10uM": -53.3}
{"compound": "COc1ccc(OC)c(C2Nc3ccccc3NC3=C2C(=O)CC(C)(C)C3)c1", "note": "(centres unmarked)", "hERG current change (%, negative = inhibition) at 10uM": 15.4}
{"compound": "COc1ccc(OC)c(S(=O)(=O)N(C)CC(=O)N2CCc3ccccc3C2)c1", "hERG current change (%, negative = inhibition) at 10uM": -35.1}
{"compound": "Cc1cccc(NC(=O)NCCN2CCCCC2)c1", "hERG current change (%, negative = inhibition) at 10uM": -25}
{"compound": "CCN1C(=O)C(CC(=O)Nc2ccc(F)cc2)N(CCCN2CCN(c3ccc(F)cc3)CC2)C1=S", "note": "(centres unmarked)", "hERG current change (%, negative = inhibition) at 10uM": -62.2}
{"compound": "COc1cccc(NC(=O)c2ccc(NCCCN3CCC(C)CC3)c([N+](=O)[O-])c2)c1", "hERG current change (%, negative = inhibition) at 10uM": -56.2}
{"compound": "COC(=O)c1c(NC(C)=O)sc2c1CCN(Cc1ccccc1)C2.Cl", "hERG current change (%, negative = inhibition) at 10uM": -9.29}
{"compound": "C#Cc1cccc(C(=O)NC2CCCN(C3Cc4ccccc4C3)C2)c1", "note": "(centres unmarked)", "hERG current change (%, negative = inhibition) at 10uM": -64.4}
{"compound": "COCC(=O)N1CCCC(C(=O)c2ccc(-c3ccccc3)c(F)c2)C1", "note": "(centres unmarked)", "hERG current change (%, negative = inhibition) at 10uM": -23.3}
{"compound": "CCCn1c(=O)c(C(=O)NCCc2ccc(OC)c(OC)c2)c(O)c2ccccc21", "hERG current change (%, negative = inhibition) at 10uM": 10.5}
{"compound": "CCOc1ccccc1N1CCN(CC(O)COCc2cccs2)CC1", "note": "(centres unmarked)", "hERG current change (%, negative = inhibition) at 10uM": -32.1}
{"compound": "CCCCCOC(=O)C1=C(C)Nc2nnnn2C1c1ccc(OC)c(OC)c1OC", "note": "(centres unmarked)", "hERG current change (%, negative = inhibition) at 10uM": -41.4}
{"compound": "COc1ccc(NC(=O)Cc2nnc(SCC(=O)NC3CCCC3)n2C)cc1", "hERG current change (%, negative = inhibition) at 10uM": 15.3}
{"compound": "Cc1cc(C(C)(C)C)cc(C)c1C(=O)O", "hERG current change (%, negative = inhibition) at 10uM": 0.0126}
{"compound": "CC(SC1=Nc2ccccc2C2CC=NN12)C(=O)NC1(C#N)CCCCC1", "note": "(centres unmarked)", "hERG current change (%, negative = inhibition) at 10uM": -19.8}
{"compound": "Cc1ccccc1C(=O)N1N=C(c2cccc(NS(C)(=O)=O)c2)CC1c1cccs1", "note": "(centres unmarked)", "hERG current change (%, negative = inhibition) at 10uM": -6.36}
{"compound": "CC1CCN(C(=S)c2cn(Cc3ccc(F)cc3)c3ccccc23)CC1", "hERG current change (%, negative = inhibition) at 10uM": -1.82}
{"compound": "Cc1ccc(NC(=O)CS(=O)CC(=O)NC2CCN(Cc3ccccc3)CC2)c(C)c1", "note": "(centres unmarked)", "hERG current change (%, negative = inhibition) at 10uM": -3.54}
{"compound": "CC1(C)CC(CCN)(Cc2ccccc2Cl)CCO1", "note": "(centres unmarked)", "hERG current change (%, negative = inhibition) at 10uM": -1.1}
{"compound": "CC1CCN(S(=O)(=O)c2cccc(C(=O)Nc3ccccc3)c2)CC1", "hERG current change (%, negative = inhibition) at 10uM": -9.3}
{"compound": "CCOC(=O)N1CCN(CC(O)COc2c(OC)cccc2OC)CC1.Cl", "note": "(centres unmarked)", "hERG current change (%, negative = inhibition) at 10uM": 2.85}
{"compound": "CN(C)S(=O)(=O)c1ccc(Cl)c(NC(=O)CN2CCCCCC2)c1", "hERG current change (%, negative = inhibition) at 10uM": -24.6}
